Among the data in PubChem BioAssay AID1851 (National Center for Advancing Translational Sciences (NCATS), 2009) are AC50 and activity, negative = inhibition values, retold here.

About 5,700 (36%) of roughly 16,000 compounds were called active. Another 24% or so got no clear call; they are omitted. The list shows a part of the results. Values without a mark were called inactive. The call rests on the fitted dose curve; in most records, active means well fitted curve in the direction sought with a large enough effect; inconclusive means small, poorly fitted or top-dose-only effect, or effect the other way; inactive means no such curve, though single readings can be large or run the other way.
On the % scale 0 is the no-effect control and ±100 the full control effect.

Chain of Cytochrome P450 1A2 (Homo sapiens) (P05177 whole entry, looked up): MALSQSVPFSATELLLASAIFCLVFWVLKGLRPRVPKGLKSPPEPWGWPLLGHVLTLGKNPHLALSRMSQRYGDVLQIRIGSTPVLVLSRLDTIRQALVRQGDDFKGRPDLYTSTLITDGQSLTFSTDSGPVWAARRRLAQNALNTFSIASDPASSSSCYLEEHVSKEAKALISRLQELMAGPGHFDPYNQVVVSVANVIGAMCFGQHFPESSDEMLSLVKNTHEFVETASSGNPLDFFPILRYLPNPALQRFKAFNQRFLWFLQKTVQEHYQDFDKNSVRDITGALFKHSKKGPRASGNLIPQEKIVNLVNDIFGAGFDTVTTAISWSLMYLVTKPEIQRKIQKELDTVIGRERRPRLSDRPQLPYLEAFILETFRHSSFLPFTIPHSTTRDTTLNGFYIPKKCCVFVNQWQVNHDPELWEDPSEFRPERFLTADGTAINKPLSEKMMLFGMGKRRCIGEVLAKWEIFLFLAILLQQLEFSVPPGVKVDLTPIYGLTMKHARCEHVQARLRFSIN

This assay concerns the target Cytochrome P450 1A2 (Homo sapiens) (UniProt P05177). The experiment in a line: Cytochrome panel assay with activity outcomes. The conditions noted are these: recombinant CYP, pro-luciferin dealkylation, luminescence, p450-cyp1a2; series mostly up to 57.1 µM.
As to `Nc1cc(Cl)ccc1Oc1ccc(Cl)cc1`, the AC50 was 0.398 µM (active).

As for `C/C(=N\N1CCN(C2c3ccccc3-c3ccccc32)CC1)c1cccnc1`, the AC50 is 12.6 µM (active). Same read-out and setting: in the case of `COc1ccc2cc(CCC(C)=O)ccc2c1` it was 0.398 µM (active); in that of `O=C(O)/C=C/C(=O)Nc1ccccc1-c1ccccc1`, “inactive”; in that of `CSC(=N)N`, “inactive”.

Regarding `CC(C)C(NS(=O)(=O)c1cccs1)C(=O)NCCN1CCN(c2ccccc2)CC1` (configuration not stated), the AC50 entry was “inactive”.

For `COc1cccc(/C=c2/s/c(=C(\C#N)C(=O)N3CCOCC3)n(-c3ccccc3)c2=O)c1`, the AC50 entry is “inactive”. The same measure, in the same setting: for `S=C(Nc1ccccc1)Nc1nccs1` the value was 0.794 µM (active); for `Brc1ccc(C2=Nn3c(nnc3-c3cccnc3)SC2)s1`, 5.01 µM (active); for `COc1ccccc1-c1nccc(NCc2ccccc2)n1`, 2.51 µM (active). Regarding `N#Cc1cccc(-c2ccc3ncnc(N4CCNCC4)c3c2)c1`, the concentration at half-maximal activity (AC50) is 0.631 µM (active). Still for that read-out and setting: for `Cc1cccc(-n2c(Cn3nc(C)c([N+](=O)[O-])c3C)n[nH]c2=S)c1` the value was “inactive”; for `CC(=O)N1CCC2(CCCN(c3cccc(-c4ccccc4)c3)C2)CC1`, 5.01 µM (active); for `N#C/C(=C(/O)CN1CCCCC1)c1nc(-c2ccc(Cl)cc2)cs1`, 6.31 µM (active).

Consider `COc1cc(N=C(N)N=C(N)N)c2ncccc2c1`, for which the AC50 is 0.398 µM (active).

For `O=C(CSc1nnc(-c2ccccc2)n1-c1ccccc1)c1cccs1`, the AC50 is 14.1 µM (active). As for `CC(/C=N/NC(=O)Cc1cccs1)=C\c1ccco1`, the AC50 is 11.2 µM (active). For `Cc1noc(C)c1-c1cc(NCc2ccccc2)ncn1`, the AC50 was 5.01 µM (active).

On to `CCn1c2ccc(Cl)cc2c2nc3ccccc3nc21`, for which the AC50 was 0.501 µM (active). Still for that read-out and setting: for `CC(C)(C)c1[nH]nc2c1C(c1ccc(OC(=O)c3ccco3)cc1)C(C#N)=C(N)O2` (configuration not stated) the value was 31.6 µM (active); for `O=C1C2C3C=CC(C3)C2C(=O)N1/N=C/c1cn(Cc2ccc(F)cc2)c2ccccc12` (configuration not stated), “inactive”. For `COc1ccc(/C=C(\C#N)C(N)=O)cc1OC`, the AC50 is 3.16 µM (active). As to `C#CCCCO/N=C1/C[C@@H](O)[C@@H](O)[C@@H]2[C@H]3C(=O)N(c4ccc(F)cc4F)C(=O)[C@@H]3CC[C@H]12`, the activity, negative = inhibition is -9.85% [at 11.4 µM]. The same measure, in the same setting: for `O=C(O)CCCCn1ccc(=O)[nH]c1=O` the value was -6.18% [at 11.4 µM].

Regarding `O=C(Cn1c(=O)n(Cc2ccco2)c(=O)c2c3c(sc21)CCCCC3)c1ccccc1`, the AC50 is 12.6 µM (active).

Regarding `CC[C@@H]1CN2CCc3cc(OC)c(OC)cc3[C@H]2C[C@@H]1C[C@H]1NCCc2cc(OC)c(OC)cc21`, the activity, negative = inhibition is -3.72% [at 25.6 µM].
